Results on 38 compounds are retold here after PubChem BioAssay (EPA / NIEHS).

Active and inactive are the calls of the source. Rule for the calls: active = hit-call score of the fitted dose curve at least 0.9, where 1 is the maximum; inactive = score below 0.9.

Read-out in this assay: Actin alpha 1 (ACTA1), ACTA1 (gene 58)
Briefly: BSK_MyoF_ACTA1: BioMAP Diversity Plus: MyoF Assay for Actin alpha 1 (ACTA1) Biomarker Activity (AID 2284244). Particulars: primary human lung fibroblasts. The method, then: BSK_MyoF is a cell-based, multiplexed-readout assay that uses lung fibroblasts, […], with measurements taken at 24 hours after chemical dosing in a microplate: 96-well plate.BSK_MyoF_ACTA1 is an assay component measured in the BSK_MyoF assay. It measures a-SMA antibody related to regulation of gene expression using ELISA technology.Data from the assay component BSK_MyoF_ACTA1 was analyzed at the endpoint, BSK_MyoF_ACTA1, in the positive analysis fitting direction relative to DMSO as the negative control and baseline of activity. Using a type of binding reporter, gain or loss-of-signal activity can be used to understand protein changes. To generalize the intended target to other relatable targets, this assay endpoint is annotated to the 'cell adhesion molecules' intended target family, where the subfamily is 'actin'.
The levels of cell surface (or secreted, indicated by the prefix "s") biomarker endpoints were measured by ELISA. Overt cytotoxicity to cells in confluent adherent cultures (all systems other than the BT system) was assessed by measuring total protein levels using sulforhodamine B (SRB) staining in parallel cultures at the time of biomarker measurements, indicated as SRB endpoints. For proliferation assays for adherent cell types, individual cell types are cultured at sub-confluence and relative cell numbers quantified by SRB staining at time points optimized for each system (48 h: 3C and CASM3C systems; 72 h: BT and HDF3CGF systems; 96 h: SAg system). SRB was performed by staining cells with 0.1% SRB after fixation with 10% TCA and reading wells at 560 nm.Viability and proliferation of PBMC (T cells) was quantified by Alamar Blue reduction for the SAg and BT systems. For PBMC viability (referred to as PBMC Cytotoxicity within the assay endpoint names), cells were plated (75,000/well in a 96-well plate) and then chemical samples added for 1 h before addition of activators, SEB and TSST-1 (20 ng/mL final concentration each). Cells were incubated for 90 h. Then, Alamar Blue (20 uL/well) (Invitrogen, Cat DAL1100) was added for 6 h, and the plates were read with a fluorescence microplate reader at 546/580 nm (excitation/emission). For PBMC proliferation, cells were plated and activated as above but incubated for only 16 h prior to addition of Alamar Blue. Plates were read after 6 h.
Take `C1=CC2C3C=CC(C3)C2C1` (stereo not drawn): the result was inactive.
One may read the AC50 as the concentration giving half of the maximal activity seen. With `CC(=O)C1(C)CC2=C(CCCC2(C)C)CC1C` (stereo not drawn), the AC50 was 13.1 µM (active).
`C=C(C)C(=O)OCCOCCOCCOC(=O)C(=C)C`: the outcome was inactive.
Same read-out and setting: under `CN(c1nccc(=O)[nH]1)C1CCN(c2nc3ccccc3n2Cc2ccc(F)cc2)CC1` stands “inactive”; under `O=C1c2ccccc2C(=O)c2c(O)ccc(O)c21`, “inactive”.
For `CN(C)C(=S)SC(=S)N(C)C`, the AC50 was 36.6 µM (active).
With `c1ccc(Oc2ccccc2)cc1`, the outcome was inactive.
Turning to `CC(=O)c1c(C)c([N+](=O)[O-])c(C(C)(C)C)c([N+](=O)[O-])c1C`, the result was inactive.
As for `CCCCCCCCCCCCCCCC(=O)OC/C=C(C)/C=C/C=C(C)/C=C/C1=C(C)CCCC1(C)C`, the outcome was inactive.
As for `C=C(C)C(=O)OCC(CC)(COC(=O)C(=C)C)COC(=O)C(=C)C`, the AC50 is 10.5 µM (active).
For `IC(I)I`, the outcome was inactive.
The same measure, in the same setting: with `CCN(CC)C(=O)N(CC)CC` the entry was “inactive”.
With `CC(C=O)Cc1ccc(C(C)(C)C)cc1` (stereo not drawn), the AC50 was 31.6 µM (active).
As to `CS(=O)(=O)c1ccc(C2=C(c3ccccc3)C(=O)OC2)cc1`, the outcome was inactive.
As to `c1ccc2cc(Nc3ccc(Nc4ccc5ccccc5c4)cc3)ccc2c1`, the result was inactive.
For `C=C(C)[C@H]1CC=C(C)C(=O)C1`, the result was inactive.
Regarding `CCCCOC(=O)CCCCCCCC(=O)OCCCC`, the outcome was inactive.
For `COc1ccc(OC)c(N=Nc2c(O)ccc3ccccc23)c1`, the AC50 was 10.5 µM (active).
Same read-out and setting: under `Clc1cc(Cl)c(-c2c(Cl)c(Cl)cc(Cl)c2Cl)cc1Cl` stands 4.98 µM (active).
For the compound `CC(C)(N=C=O)c1cccc(C(C)(C)N=C=O)c1`, the outcome was inactive.
Turning to `O=C1OC[C@H](Cc2cccc(O)c2)[C@H]1Cc1cccc(O)c1`, the result was inactive.
Take `c1ccc(CCc2ccccc2)cc1`: the AC50 is 13.7 µM (active).
`CCCCN(CCCC)C(=O)N(CCCC)CCCC`: the AC50 is 6.35 µM (active).
`CSCCC=O`: the result was inactive.
For `Cc1cc(CCC(=O)OCCOCCOCCOC(=O)CCc2cc(C)c(O)c(C(C)(C)C)c2)cc(C(C)(C)C)c1O`, the result was inactive.
`CCCCCC(C=O)=Cc1ccccc1`: the AC50 is 29.5 µM (active).
As for `C[C@@H]1CCN(C(=O)[C@H](CCCN=C(N)N)NS(=O)(=O)c2cccc3c2NC[C@H](C)C3)[C@@H](C(=O)O)C1`, the result was inactive.
For `Oc1c(Cl)cc(Cl)c(Cl)c1Cc1c(O)c(Cl)cc(Cl)c1Cl`, the AC50 was 0.469 µM (active).
On to `CC(C)(C)CC(C)(C)c1ccc(OCCOCC[N+](C)(C)Cc2ccccc2)cc1`, for which the AC50 was 8.1 µM (active).
The same measure, in the same setting: with `CCC(C)c1cc([N+](=O)[O-])cc([N+](=O)[O-])c1OC(=O)OC(C)C` (stereo not drawn) the figure was 8.46 µM (active); with `CC(=O)Nc1ccc(C(=O)CCl)cc1`, 20 µM (active).
With `COc1cc(Cl)c(OC)cc1N`, the result was inactive.
On to `C=C(C)C(=O)OCCOCCOCCOCCOC(=O)C(=C)C`, for which the outcome was inactive.
For `CC1(C)C2=CCCC(C)(C)[C@]23CC[C@H]1C3`, the concentration at half-maximal activity (AC50) is 30.9 µM (active).
`CN(C)C(=O)Nc1ccc(Oc2ccc(Cl)cc2)cc1`: the result was inactive.
As for `CC=Cc1ccc(OCC)c(O)c1`, the outcome was inactive.
With `O=C1OC2(c3ccccc31)c1ccc(O)c(Br)c1Oc1c2ccc(O)c1Br`, the outcome was inactive.
As for `COc1ccc(CCN2CCC(Nc3nc4ccccc4n3Cc3ccc(F)cc3)CC2)cc1`, the AC50 is 8.05 µM (active).
